# POLB inh = qHTS Assay for Inhibitors of DNA Polymerase Beta; P06746; Pol beta primer extension/strand displacement, fluorescence kinetic; Potency, µM (titrated, usually from 114 µM), for inactives: at the highest dose activity change, negative = inhibition, usual class: inhibitors; 1.3% of 340,000 active; also: % is scaled to controls: 0 for no effect and ±100 for the full control effect
#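 Enzyme-only controls used 10 nM Pol beta; buffer lacking enzyme served as negative control. Compound preincubated 15 min, then 50 nM substrate added; 0 and 10 min reads at room temperature.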
# FEN1 inh = qHTS Assay for the Inhibitors of Human Flap endonuclease 1 (FEN1). Recombinant FEN1 flap cleavage, fluorescence, 15 min. Potency, µM (titrated, usually from 114 µM), for the others: at the top dose activity change, negative = inhibition, actives largely listed as inhibitors. 0.35% of 390,000 active. AID 588795, 2011; also: % is scaled to controls: 0 for no effect and ±100 for the full control effect; nearly all actives have a fitted effect of over 65% in size
# Target sequence (P39748 whole entry, looked up): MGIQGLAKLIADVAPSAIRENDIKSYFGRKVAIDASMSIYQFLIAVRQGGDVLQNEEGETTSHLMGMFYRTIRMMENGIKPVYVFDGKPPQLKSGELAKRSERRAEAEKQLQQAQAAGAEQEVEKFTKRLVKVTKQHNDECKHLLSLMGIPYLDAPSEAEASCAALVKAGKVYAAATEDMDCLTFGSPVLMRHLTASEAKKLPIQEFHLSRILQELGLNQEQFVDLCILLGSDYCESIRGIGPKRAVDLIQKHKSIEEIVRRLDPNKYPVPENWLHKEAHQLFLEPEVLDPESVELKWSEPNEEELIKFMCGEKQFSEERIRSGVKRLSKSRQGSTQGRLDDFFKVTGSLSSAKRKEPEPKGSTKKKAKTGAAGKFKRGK
#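 Reaction started by adding substrate (50 nM final) to 10 nM enzyme after 15 min room-temperature compound preincubation. Reads at 0 and 15 min, with data normalized and fitted to a four-parameter Hill equation.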
# POLH inh = qHTS for Inhibitors of Polymerase Eta. DNA polymerase eta (Homo sapiens), Q9Y253. recombinant Pol eta, fluorescent DNA replication assay. Potency, µM (top dose mostly 114 µM), for inactives: at the highest dose activity change, negative = inhibition, actives largely listed as inhibitors. 1.2% of 390,000 active; also: % is scaled to controls: 0 for no effect and ±100 for the full control effect
#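 Fluorescent replication assay: 50 nM final substrate added after a 15 min room-temperature compound preincubation with 10 nM enzyme. Signal taken at 0 min and again at 10 min.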
# POLI inh = qHTS for Inhibitors of Polymerase Iota. 1% of 390,000 active. DNA polymerase iota (Homo sapiens), Q9UNA4. Potency, µM (highest dose often 115 µM), for inactives: at the top dose activity, negative = inhibition, hits mostly inhibitors. Pol iota fluorescent replication assay, 10 min
#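 Fluorescent replication assay read twice, at 0 min and 10 min after adding 50 nM (final) substrate. Enzyme (10 nM) and compounds were first incubated 15 min at room temperature; enzyme-free buffer wells were negative controls.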
# PGK inhibitor = qHTS Assay to Find Inhibitors of Phosphoglycerate Kinase; Phosphoglycerate kinase, glycosomal (Trypanosoma brucei brucei), P07378; PGK/GAPDH coupled, Kinase-Glo luminescence, 60 min; Potency, µM (series often up to 57.5 µM), without a hit: at the top dose activity change, negative = inhibition, actives largely listed as inhibitors; 0.043% of 380,000 active; also: % is scaled to controls: 0 for no effect and ±100 for the full control effect; nearly all actives have a fitted effect of over 60% in size
#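 Luminescent ATP detection (Kinase-Glo Plus) follows a 60-minute room-temperature incubation, with wells lacking PGK as controls. Buffer: 100 mM TEA (pH 7.6), 5 mM MgCl2, 0.01% Tween-20. Coupling enzyme GAPDH (100 nM final) supplies unstable 1,3-BPG in-well.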
# Pol kappa inh = qHTS for Inhibitors of Polymerase Kappa; DNA polymerase kappa (Homo sapiens), Q9UBT6; 0.53% of 400,000 active; AID 588579, 2011; purified Pol kappa, fluorescent DNA synthesis assay, 10 min; Potency, µM (highest dose often 107 µM), for inactives: top-dose activity, negative = inhibition, actives largely listed as inhibitors; also: % is scaled to controls: 0 for no effect and ±100 for the full control effect
#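 Here, compound and 10 nM enzyme are combined for 15 min at room temperature; adding 50 nM substrate (final) starts DNA synthesis, tracked by fluorescence at 0 and 10 min against buffer-only wells.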
# The depositor's hits bear a star; i = inactive; u = inconclusive; x = no result given; ! = not active in a repeat; [ ] = dose if it differs, or a comment. Shown are actives, neighbours in structure and some others; about 2.4% of the full set was active somewhere. Calls follow the shape of the dose curve; as a rule, active = well fitted curve in the direction sought with a large enough effect; inconclusive = small, poorly fitted or top-dose-only effect, or another doubt; inactive = no such curve, though single readings can be large; an effect the other way counts as inactive or inconclusive. Potency is read from the fitted curve at half-maximal effect.
SMILES,POLB inh,FEN1 inh,POLH inh,POLI inh,PGK inhibitor,Pol kappa inh
CC(=O)Nc1ccc(/C=C/c2ccncc2)cc1,x,9.9%,x,13.4%,x,0.6%
COc1cccc(NC(=O)c2cc(-c3ccc(C)o3)nc3ccccc23)c1,u,-18.4%,79.4µM*,u,-10.6%,u
Cn1c(=O)c(C(=O)COC(=O)c2cc(-c3ccco3)nc3ccccc23)c(N)n(CC2CC2)c1=O,10µM*,x,x,x,x,x
O=C(N/N=C/c1cccnc1)c1ccc(NC(=O)c2cccc(Cl)c2)cc1,8.91µM*,-16.0%,u,u,-0.9%,-13.9%
CCN(c1ccc(OC)cc1)S(=O)(=O)c1ccc2c(c1)CCN2C(=O)CCC(=O)O,2.6%,-2.9%,-1.7%,-22.0%[58.9 µM],-3.3%,-40.2%
CCCn1c(NCc2ccco2)nc2c1c(=O)n(C)c(=O)n2C,22.4µM*,3.0%,u,u,-2.7%,u
Nc1ccc(/C=C/c2cc(Cl)nc3ccccc23)cc1,x,u,x,6.9%,x,3.2%
O=C(O)c1cccs1,x,18.3%,x,10.1%,x,2.6%
CCC(C)(C)C1CCc2c(sc(NC(=O)C3c4ccccc4Oc4ccccc43)c2C(N)=O)C1 (configuration not stated),1.3%,0.5%,-5.8%,-1.9%,i,-22.0%
Cc1cccc2c1-c1sc(C(=O)N(C)c3cccc(C(F)(F)F)c3)cc1CO2,u,0.4%,-25.9%,36.6%,i,6.0%
Cc1cccc(C)c1Nc1nc2ccccc2o1,-7.7%,16.0%,-25.5%,23.8%,8.7%,4.2%
COc1cccc(C2=CC(c3ccccc3F)n3ncc(C(=O)Nc4ccc(C)cc4)c3N2)c1 (configuration not stated),28.2µM*,-20.4%,-17.6%,-1.5%,10.3%,-9.4%[60.1 µM]
O=C(O)CSc1nc(-c2ccc(Cl)cc2)nc2c1oc1ccccc12,56.2µM*,-15.6%,u,7.4%,-16.9%,-16.0%
COc1cccc(N2CCN(C(=O)c3ccc4nc[nH]c4c3)CC2)c1,29.2%,-5.6%,89.1µM*,u,-9.1%,-16.4%
Cc1oc(-c2ccccc2Cl)nc1CS(=O)CC(=O)NCc1ccc(Cl)cc1 (configuration not stated),-6.8%,-0.8%,-5.6%,79.4µM*!,-3.0%,-7.0%
Cc1ccc(N=Nc2ccc3ccccc3c2O)cc1,-6.9%,6.4%,-22.2%,92.1%,u,2.6%
N/C(=N\OC(=O)c1ccc2c(c1)OCO2)c1cccc([N+](=O)[O-])c1,u,12.0%,-18.9%,11.4%,-7.2%,-6.9%
CC1(OC(=O)CCc2ccccc2)C(=O)C=C2C=C(c3ccc(C#N)cc3)N(C3CCCCC3)C=C2C1=O (configuration not stated),2.5%,-21.9%,-12.1%,43.5%,-6.9%,-5.0%
CCCCCCCC/C=C\CCCCCCCCCCCC(=O)O,x,x,x,x,x,10.6µM*
COc1cccc(-c2noc(-c3cc4ccccc4oc3=O)n2)c1OC,17.9%,-1.3%,-7.3%,70.8µM*,-1.7%,1.2%
O=[N+]([O-])c1ccc(/C=N/N=C/c2ccc([N+](=O)[O-])o2)o1,-25.9%,-20.2%,u,22.4µM*,-7.6%,u
O=C1NC(=O)C(=Cc2ccccc2[N+](=O)[O-])S1,x,2.4%,89.1µM*,u,-12.1%,-5.3%
CCOc1ccc(/C=C2/SC(=S)N(C(C(=O)O)c3ccccc3)C2=O)cc1OCC (configuration not stated),-15.1%,-1.9%,u,u,-6.2%,-1.8%
COc1ccc(-c2nc(C)c(CCNC(=O)C(=O)Nc3ccccc3F)s2)cc1,5.0%,14.9%,-7.1%,5.1%,6.7%,-7.8%[60.1 µM]
CCOc1c(OC(C)=O)ccc(/C=C2\N=C(SCC)SC2=O)c1[N+](=O)[O-],-4.7%,-9.4%,-14.1%,6.9%,7.3%,-4.4%
SMILES,POLB inh,FEN1 inh,POLH inh,POLI inh,PGK inhibitor,Pol kappa inh
CCCN(CCC)c1nc(N)nc(C#N)n1,x,6.9%,x,16.8%,x,-5.5%
O=C(Nc1ccccc1-c1ccccc1)C1CCC1,7.1%,-7.2%,-13.7%,121.2%,i,-2.0%
O=C(O)Cn1cc(/C=N/NC(=O)c2cc3cc(Br)ccc3o2)c2ccccc21,u,-26.9%,-22.2%,70.8µM*,-3.5%,-24.7%
O=C(/C=C/c1ccc(Br)o1)OCc1nc2ccsc2c(=O)[nH]1,x,79.4µM*,0.794µM*,10µM*,u,10µM*
CCOc1ccc(OCC(=O)NCCS(=O)(=O)N2CCN(c3ccccc3F)CC2)cc1,-10.9%,-0.3%,-14.4%,22.6%,1.7%,-8.1%[60.1 µM]
O=C(Cn1c(=O)oc2ccccc21)NCc1ccccc1Cl,-11.6%,0.8%,-9.1%,6.5%,-1.8%,-10.9%[60.1 µM]
COc1ccc(Cl)c(Cn2c(NCc3ccco3)nc3c2c(=O)n(C)c(=O)n3C)c1,14.1µM*,4.0%,u,u,-2.9%,u
CC(CCc1ccccc1)NC(=O)Cn1ncc2c3ccccc3n(Cc3cccc(Cl)c3)c2c1=O (configuration not stated),17.8µM*,13.6%,u,u,-17.5%,-24.5%
O=C(C[n+]1cccc(Br)c1)c1ccc(I)cc1,x,-1.1%,x,27.3%,x,4.7%
O=C(O)CCc1c2ccc(=O)c(O)c-2oc2c(O)c(O)ccc12,x,1.41µM*,x,u,x,-45.8%
CN1CCc2[nH]c3ccc(C(=O)NN)cc3c2C1,39.8µM*,u,-16.4%,u,-5.4%,u
CCOc1ccc(-c2nnc(SCC(=O)Nc3ccc4c(c3)c3ccccc3n4CC)n2N)cc1,39.8µM*,-10.4%,u,50.1µM*,-2.5%,-36.7%
CC(=O)N/N=C/c1ccc([N+](=O)[O-])o1,x,x,x,x,x,-8.3%[19.4 µM]
O=C(O)CCc1ccc(-c2ccc(F)cc2)n1Cc1ccco1,-23.6%,-2.0%,-10.5%,-15.3%,-1.6%,-12.5%
O=C(Nc1ccc(N2CCOCC2)cc1)c1ccc2nc(-c3ccco3)c(-c3ccco3)nc2c1,0.1%,10.7%,-14.3%,-5.3%,-0.3%,-25.2%

# Screens from PubChem.
